In PubChem BioAssay (NCI) one finds growth inhibition data, which are given here for 10 compounds.

Structures are written as SMILES. About 79,000 compounds went through this panel and 15% of them were active in at least one assay; those are over-represented in the sample as a whole. Unmarked numbers belong to inactive results. Activity calls are given as the source filed them. Cut-off read from the data, not from the text of the source: active = growth inhibition above about 70%; inactive = the rest.

The nature of experiment [1]: NCI Yeast Anticancer Drug Screen. Data for the rad50 strain (AID 155).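 Note: 0% = growth of vehicle-only cultures of the same strain.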 The conditions noted are these: S. cerevisiae rad50 strain growth inhibition, stronger effect = higher value. A digest of the protocol:
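Relative growth inhibition (compound vs vehicle) was measured in yeast with a defined repair-gene alteration.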

Experiment [2] can be described thus: NCI Yeast Anticancer Drug Screen. Data for the mec2-1 strain (AID 157). The conditions noted are these: S. cerevisiae mec2-1 strain, stronger effect = higher value. A digest of the protocol: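 Mutant yeast (mec2-1) grown with compound; growth inhibition relative to vehicle control reported.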
Experiment [3] in a line: NCI Yeast Anticancer Drug Screen. Data for the sgs1 mgt1 strain (AID 161).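 Note: 0% = growth of cultures given vehicle only.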 The conditions noted are these: S. cerevisiae sgs1 mgt1 strain, stronger effect = higher value. In outline: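 Percent growth inhibition was derived by comparing compound-exposed mutant yeast with vehicle-exposed cultures. The strain carries alterations in DNA damage repair.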
Experiment [4] is described as follows: NCI Yeast Anticancer Drug Screen. Data for the cln2 rad14 strain (AID 165).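 Note: 0% = growth equal to vehicle treated cultures.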 The conditions noted are these: S. cerevisiae cln2 rad14 strain, stronger effect = higher value. A digest of the protocol: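 Readout is yeast growth inhibition versus vehicle-treated controls, using a strain with cln2 and rad14 alterations exposed to compound.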
Experiment [5] can be described thus: NCI Yeast Anticancer Drug Screen. Data for the bub3 strain (AID 167). The conditions noted are these: S. cerevisiae bub3 mutant strain, stronger effect = higher value. A digest of the protocol:
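Screening used yeast with an engineered genetic alteration affecting cell cycle control. Compound-exposed cultures were compared with vehicle cultures, and reduced growth was taken as inhibition.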

Experiment [6] is described as follows: NCI Yeast Anticancer Drug Screen. Data for the mlh1 rad18 strain (AID 175). The conditions noted are these: S. cerevisiae mlh1 rad18 strain growth inhibition, stronger effect = higher value. A digest of the protocol: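 Genetically defined yeast (DNA repair-deficient) exposed to compounds; growth inhibition determined relative to vehicle.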
Where [7] appears, read: at 5.0 µM (retest, dose inferred, filed as 0.5).
[8] abbreviates: at 50.0 µM (retest, dose inferred, filed as 5.0).

As to `CC(C)(C)c1c2c(c(C(C)(C)C)c3c1OCN(Cc1ccccc1)C3)OCN(Cc1ccccc1)C2`, the growth inhibition in experiment [1] (setting [7]) was 4%; in experiment [1] (setting [8]) it was 12%; in experiment [1] (at 50.0 µM), 54.1%; in experiment [2] (setting [7]), 0%; in experiment [2] (setting [8]), -13%; in experiment [2] (at 50.0 µM), 9.25%. Further, the growth inhibition in experiment [3] (setting [7]) was -2%; in experiment [3] (setting [8]), -19%; in experiment [3] (at 50.0 µM), 71.7% (active); in experiment [4] (setting [7]), -15%; in experiment [4] (setting [8]), -38%; in experiment [4] (at 50.0 µM) it was 17.6%. The growth inhibition is -5% in experiment [5] (setting [7]); 18% in experiment [5] (setting [8]); 11.7% in experiment [5] (at 50.0 µM); -10% in experiment [6] (setting [7]); 1% in experiment [6] (setting [8]); 41.5% in experiment [6] (at 50.0 µM).
As to `Nc1ccc(-c2nc3ccccc3s2)cc1`, the growth inhibition in experiment [1] (setting [7]) was 21%; in experiment [1] (setting [8]) it was 96% (active); in experiment [1] (at 50.0 µM), 89.8% (active); in experiment [2] (setting [7]), 2%; in experiment [2] (setting [8]), 100% (active); in experiment [2] (at 50.0 µM), 91.8% (active). Besides, the growth inhibition in experiment [3] (setting [7]) was -3%; in experiment [3] (setting [8]) it was 99% (active); in experiment [3] (at 50.0 µM), 88.4% (active); in experiment [4] (setting [7]) it was 8%; in experiment [4] (setting [8]), 85% (active); in experiment [4] (at 50.0 µM) it was 87.6% (active). Moreover, the growth inhibition in experiment [5] (setting [7]) was -2%; in experiment [5] (setting [8]) it was 99% (active); in experiment [5] (at 50.0 µM), 86.2% (active); in experiment [6] (setting [7]) it was 10%; in experiment [6] (setting [8]), 98% (active); in experiment [6] (at 50.0 µM) it was 84.6% (active).
For `CN(CN(C)N=Nc1ccc(Cl)cc1)CN(C)N=Nc1ccc(Cl)cc1`, the growth inhibition in experiment [1] (setting [7]) was -14%; in experiment [1] (setting [8]), 9%; in experiment [1] (at 50.0 µM), -3.1%; in experiment [2] (setting [7]), 3%; in experiment [2] (setting [8]), -8%; in experiment [2] (at 50.0 µM) it was -1.75%. Further, the growth inhibition in experiment [3] (setting [7]) is -24%; in experiment [3] (setting [8]), 4%; in experiment [3] (at 50.0 µM), 4.7%; in experiment [4] (setting [7]) it was -6%; in experiment [4] (setting [8]), -2%; in experiment [4] (at 50.0 µM), 19.9%. The growth inhibition was 0% in experiment [5] (setting [7]); 4% in experiment [5] (setting [8]); -0.7% in experiment [5] (at 50.0 µM); -12% in experiment [6] (setting [7]); 3% in experiment [6] (setting [8]); 9.7% in experiment [6] (at 50.0 µM).
For `O=C(Nc1cccc(Cl)c1)OCCN(CCOC(=O)Nc1cccc(Cl)c1)C(=O)Nc1cccc(Cl)c1`, the growth inhibition in experiment [1] (setting [7]) was 31%; in experiment [1] (setting [8]) it was 76% (active); in experiment [1] (at 50.0 µM), 77.8% (active); in experiment [2] (setting [7]), 27%; in experiment [2] (setting [8]), 80% (active); in experiment [2] (at 50.0 µM), 51.4%. Besides, the growth inhibition in experiment [3] (setting [7]) is 36%; in experiment [3] (setting [8]) it was 83% (active); in experiment [3] (at 50.0 µM) it was 90.9% (active); in experiment [4] (setting [7]), 54%; in experiment [4] (setting [8]), 77% (active); in experiment [4] (at 50.0 µM) it was 90.4% (active). Further, the growth inhibition in experiment [5] (setting [7]) is 53%; in experiment [5] (setting [8]), 79% (active); in experiment [5] (at 50.0 µM), 80.4% (active); in experiment [6] (setting [7]), 62%; in experiment [6] (setting [8]), 81% (active); in experiment [6] (at 50.0 µM), 83.2% (active).
Turning to `Cc1ccsc1/C=N/Nc1cc(C)c2cccc(C)c2n1`, the growth inhibition in experiment [1] (setting [7]) was 1%; in experiment [1] (setting [8]), 47%; in experiment [1] (at 50.0 µM), 48.5%; in experiment [2] (setting [7]) it was -23%; in experiment [2] (setting [8]), 21%; in experiment [2] (at 50.0 µM) it was 30.3%. For the same compound, the growth inhibition in experiment [3] (setting [7]) is -11%; in experiment [3] (setting [8]), 24%; in experiment [3] (at 50.0 µM) it was 48.4%; in experiment [4] (setting [7]) it was 4%; in experiment [4] (setting [8]), 38%; in experiment [4] (at 50.0 µM) it was 33.8%. Besides, the growth inhibition is -12% in experiment [5] (setting [7]); 63% in experiment [5] (setting [8]); 15.4% in experiment [5] (at 50.0 µM); -8% in experiment [6] (setting [7]); 57% in experiment [6] (setting [8]); 63.2% in experiment [6] (at 50.0 µM).
As for `O=Cc1c(Cn2ccnc2)c2cc([N+](=O)[O-])ccc2n1Cc1ccccc1`, the growth inhibition is 5% in experiment [1] (setting [7]); 49% in experiment [1] (setting [8]); 62.5% in experiment [1] (at 50.0 µM); 4% in experiment [2] (setting [7]); 39% in experiment [2] (setting [8]); 13.7% in experiment [2] (at 50.0 µM). Also, the growth inhibition was 6% in experiment [3] (setting [7]); 48% in experiment [3] (setting [8]); 57.2% in experiment [3] (at 50.0 µM); -2% in experiment [4] (setting [7]); -17% in experiment [4] (setting [8]); 22.9% in experiment [4] (at 50.0 µM). Besides, the growth inhibition was -3% in experiment [5] (setting [7]); -1% in experiment [5] (setting [8]); 3.8% in experiment [5] (at 50.0 µM); 8% in experiment [6] (setting [7]); 64% in experiment [6] (setting [8]); 68.5% in experiment [6] (at 50.0 µM).
With `COc1ccc2c(C)cc(N/N=C/c3cccc(C)n3)nc2c1`, the growth inhibition in experiment [1] (setting [7]) is -1%; in experiment [1] (setting [8]) it was 4%; in experiment [1] (at 50.0 µM) it was 75.1% (active); in experiment [2] (setting [7]) it was -2%; in experiment [2] (setting [8]), 8%; in experiment [2] (at 50.0 µM) it was 31.2%. Further, the growth inhibition in experiment [3] (setting [7]) is 4%; in experiment [3] (setting [8]), 28%; in experiment [3] (at 50.0 µM), 97.4% (active); in experiment [4] (setting [7]) it was 5%; in experiment [4] (setting [8]), 5%; in experiment [4] (at 50.0 µM) it was 19.1%. The growth inhibition is -4% in experiment [5] (setting [7]); -4% in experiment [5] (setting [8]); 22.2% in experiment [5] (at 50.0 µM); -5% in experiment [6] (setting [7]); 19% in experiment [6] (setting [8]); 28.8% in experiment [6] (at 50.0 µM).
Take `CCN(CC)CCOC(=O)C1CCCCC1C(=O)C1CCCCC1` (stereo not given): the growth inhibition in experiment [1] (setting [7]) is -3%; in experiment [1] (setting [8]) it was 3%; in experiment [1] (at 50.0 µM), 29.4%; in experiment [2] (setting [7]), -3%; in experiment [2] (setting [8]) it was 0%; in experiment [2] (at 50.0 µM), -1.6%. The growth inhibition in experiment [3] (setting [7]) is -7%; in experiment [3] (setting [8]), 5%; in experiment [3] (at 50.0 µM) it was 21.4%; in experiment [4] (setting [7]) it was -2%; in experiment [4] (setting [8]), 8%; in experiment [4] (at 50.0 µM) it was 34.5%. For the same compound, the growth inhibition in experiment [5] (setting [7]) was -3%; in experiment [5] (setting [8]), 14%; in experiment [5] (at 50.0 µM), 0.85%; in experiment [6] (setting [7]), 1%; in experiment [6] (setting [8]), 1%; in experiment [6] (at 50.0 µM), 11.7%.
Take `Nc1nc(-c2ccc(Cl)cc2)c(N=Nc2ccc(Br)cc2)s1`: the growth inhibition is 1% in experiment [1] (setting [7]); 93% (active) in experiment [1] (setting [8]); 97.5% (active) in experiment [1] (at 50.0 µM); -20% in experiment [2] (setting [7]); 96% (active) in experiment [2] (setting [8]); 98% (active) in experiment [2] (at 50.0 µM). Moreover, the growth inhibition was 3% in experiment [3] (setting [7]); 94% (active) in experiment [3] (setting [8]); 98.3% (active) in experiment [3] (at 50.0 µM); -11% in experiment [4] (setting [7]); 89% (active) in experiment [4] (setting [8]); 95.4% (active) in experiment [4] (at 50.0 µM). For the same compound, the growth inhibition in experiment [5] (setting [7]) was -17%; in experiment [5] (setting [8]) it was 91% (active); in experiment [5] (at 50.0 µM), 96.5% (active); in experiment [6] (setting [7]) it was 11%; in experiment [6] (setting [8]), 97% (active); in experiment [6] (at 50.0 µM), 98.5% (active).
With `CCCCCC(C)(O)C#CC(C)(O)CCCCC` (stereo not given), the growth inhibition in experiment [1] (setting [7]) is 2%; in experiment [1] (setting [8]), 99% (active); in experiment [1] (at 50.0 µM) it was 38.8%; in experiment [2] (setting [7]) it was 5%; in experiment [2] (setting [8]), 99% (active); in experiment [2] (at 50.0 µM) it was 4.55%. For the same compound, the growth inhibition in experiment [3] (setting [7]) is 1%; in experiment [3] (setting [8]) it was 99% (active); in experiment [3] (at 50.0 µM) it was 30.7%; in experiment [4] (setting [7]) it was 5%; in experiment [4] (setting [8]), 98% (active); in experiment [4] (at 50.0 µM), 75.7% (active). The growth inhibition in experiment [5] (setting [7]) was 3%; in experiment [5] (setting [8]), 96% (active); in experiment [5] (at 50.0 µM) it was 21.3%; in experiment [6] (setting [7]) it was 2%; in experiment [6] (setting [8]), 99% (active); in experiment [6] (at 50.0 µM), 26.7%.
